Measurements: PubChem BioAssay (NCATS)
Inconclusive results are not listed. Active and inactive are the calls of the source. Calls come from the whole dose curve; as a rule, active = well fitted cell-killing curve with a large enough effect; inconclusive = small, poorly fitted or top-dose-only effect, or effect the other way; inactive = flat fitted curve, though single readings scatter. Where a SMILES comes first, the peptide text is derived from it. [ ]: non-standard residue; d: D form. 2Abz = Nc1ccccc1C(=O)O

Assays:
Experiment in all cases: Primary qHTS to identify gynecologic anti-cancer compounds using libraries of approved drugs and bioactive compounds (AID 1345084); note: nearly all actives have a fitted effect of over 55% in size
[1] = system: Es-2; details: Gynecologic cancer cell panel viability, ATPlite luminescence, 48 h; series mostly up to 57.5 µM
In short: (§1)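 Five-point cytotoxicity, 48 h drug exposure at 37 C, 5% CO2, on cells seeded 16 h beforehand. ATP content read by ATPlite luminescence.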

[2] = system: HeLa; details: Gynecologic cancer cell panel viability, ATPlite luminescence, 48 h; series mostly up to 57.5 µM
In short: as §1

[3] = system: Hek293T; details: Gynecologic cancer cell panel viability, ATPlite luminescence, 48 h, control line for the selectivity index; series mostly up to 57.5 µM
In short: as §1

[4] = system: JEG-3; details: Gynecologic cancer cell panel viability, ATPlite luminescence, 48 h; series mostly up to 57.5 µM
In short: as §1

[5] = system: OV90; details: Gynecologic cancer cell panel viability, ATPlite luminescence, 48 h; series mostly up to 57.5 µM
In short: as §1

[6] = system: PA-1; details: Gynecologic cancer cell panel viability, ATPlite luminescence, 48 h; series mostly up to 57.5 µM
In short: as §1

[7] = system: SKOV3; details: Gynecologic cancer cell panel viability, ATPlite luminescence, 48 h; series mostly up to 57.5 µM
In short: as §1

[8] = system: Tov-21-G; details: Gynecologic cancer cell panel viability, ATPlite luminescence, 48 h; series mostly up to 57.5 µM
In short: as §1

[9] = system: Tov112D; details: Gynecologic cancer cell panel viability, ATPlite luminescence, 48 h; series mostly up to 57.5 µM
In short: as §1

Measured: Potency

C=C1[C@@H]2CC[C@@]3(C)[C@H](c4ccoc4)OC(=O)C[C@]13O[C@H]1CC(=O)C(C)(C)[C@H](CC(=O)OC)[C@]12C
inactive: all assays above

CC1CC(O)CC(C)(C)C1(O)CCO (stereo unspecified)
inactive: all assays above

CCOc1nc2cccc(C(=O)O)c2n1Cc1ccc(-c2ccccc2-c2noc(=O)[nH]2)cc1
inactive: all assays above

CCNC(=O)[C@@H]1CCCN1C(=O)[C@H](CCCN=C(N)N)NC(=O)[C@H](CC(C)C)NC(=O)[C@@H](C)NC(=O)[C@H](Cc1ccc(O)cc1)NC(=O)[C@H](CO)NC(=O)[C@H](Cc1c[nH]c2ccccc12)NC(=O)[C@H](Cc1cnc[nH]1)NC(=O)[C@@H]1CCC(=O)N1
inactive: all assays above

CCC1CC2C(C)=CC3CCCCC3C2(C)C2(OC(=O)C(C)(O)OC2=O)O1 (stereo unspecified)
inactive: all assays above

CC(=O)OC(CSC1CCC(=O)OC(C)CCC(=O)C1)C(=O)O (stereo unspecified)
inactive: all assays above

C=C1C(OC(C)=O)C(=O)C2C(C)(C)C(OC(C)=O)CCC2(C)C1CC(OC(C)=O)/C(C)=C/COC(C)=O (stereo unspecified)
inactive: all assays above

C=C1CC2(C(=O)O)CC1CCC2C1(C)CCCC2(C)C(=O)OC(O)C21 (stereo unspecified)
inactive: all assays above

CC(C)(O)C1=CCC23COC(C2)C(O)(C(=O)O)CCC13 (stereo unspecified)
inactive: all assays above

CC1CCC2C(C)(C)C(O)CCC2(C)C12Cc1c(O)cc3c(c1O2)C(N)=NC3 (stereo unspecified)
inactive: all assays above

C[C@H]1[C@H](C)CC[C@]2(C(=O)O)CC[C@]3(C)C(=CC[C@@H]4[C@@]5(C)C[C@@H](O)[C@H](O)[C@@](C)(CO)[C@@H]5CC[C@]43C)[C@H]12
inactive: all assays above

N#CC1C(=O)Nc2scc(-c3ccc(-c4ccccc4O)cc3)c2C1=O (stereo unspecified)
inactive: all assays above

C/C=C/C=C/C=C/C(=O)O[C@@H]1[C@@H](OC)C2=C(C(=O)N(C(C)C(=O)O)C2)[C@@]2(C)CCCC(C)(C)[C@H]12 (stereo partly specified)
inactive: all assays above

C=C1CC[C@H]2[C@@H](/C=C(\C)C(=O)[C@@]3(OC(C)=O)C[C@H](C)[C@H](OC(C)=O)[C@@H]3[C@H]1OC(C)=O)C2(C)C
inactive: all assays above

CC(=O)N1CCN(NC(=O)c2ccc(F)cc2)CC1
inactive: all assays above

CC(=O)c1c(O)cc2c(c1C)C(=O)CC(O)C2 (stereo unspecified)
inactive: all assays above

C=C1CC[C@H]2[C@@](C)(CCC[C@@]2(C)C(=O)O)[C@@H]1CCC(C)CCO (stereo partly specified)
inactive: all assays above

COC(=O)CC[C@@H](C)[C@H]1CC[C@H]2[C@@H]3CC(=O)[C@H]4C[C@H](OC(C)=O)CC[C@]4(C)[C@H]3CC[C@]12C
inactive: all assays above

CC(C#N)C(C)O[C@@H]1O[C@H](CO)[C@@H](O)[C@H](O)[C@H]1O (stereo partly specified)
inactive: all assays above

CCNC(=O)[C@H]1O[C@H](n2cnc3c(NCC(c4ccccc4)c4ccccc4)nc(C(=O)NCCNC(=O)NC4CCN(c5ccccn5)CC4)nc32)[C@H](O)[C@@H]1O
inactive: all assays above

COc1cc2c(cc1OC)CN(C(=O)[C@@H](NCc1ccncc1)C(C)(C)C)CC2
inactive: all assays above

CC(=O)OC1C=C(C(=O)O)C2(CO)CCC(C)C(C)(CCc3ccoc3)C2C1 (stereo unspecified)
inactive: all assays above

CCC(C)C1NC(=O)C2CCCN2C(=O)C(C(C)C)NC(=O)c2ccccc2NC(=O)C(Cc2ccc(O)cc2)NC(=O)C(C)NC(=O)C(C(C)O)NC1=O (stereo unspecified) (cyclo([2Abz]VPITAY); configuration not given here)
inactive: all assays above

CC1(C)CC[C@]2(C(=O)O)CC[C@]3(C)C(=CCC4[C@@]5(C)CC[C@H](O[C@@H]6O[C@H](C(=O)O)[C@@H](O)[C@H](O)[C@H]6O)C(C)(CO)C5CC[C@]43C)C2C1 (stereo partly specified)
inactive: all assays above

CC1(C)CCC(C)(C)c2cc3c(cc21)Sc1ccccc1N=C3c1ccc(C(=O)O)cc1
inactive: all assays above

Cc1ccc2c(c1)C=Cc1cc(C)ccc1C2c1cn(Cc2ccc(C(=O)Nc3nn[nH]n3)o2)c(=O)[nH]c1=S
inactive: all assays above

CN1CCC(c2c[nH]c3ccc(NC(=O)c4ccc(F)cc4)cc23)CC1
inactive: all assays above

O=C(O)c1ccc(CCCc2ccc(OCCc3ccc(F)cc3)cc2)o1
inactive: all assays above

C=C(C)[C@H]1C[C@@H](O)C(=C)CC[C@@H](O)C(=C)[C@@H](O)C1
inactive: all assays above

CC1CCC2(O1)C(C)(C)CC(O[C@@H]1O[C@H](CO[C@@H]3OC[C@](O)(CO)[C@H]3O)[C@@H](O)[C@H](O)[C@H]1O)CC2(C)O (stereo partly specified)
inactive: all assays above

CC(O)C(O)/C=C/C=C/C(=O)O[C@@H]1C=C2COC(=O)[C@]2(O)[C@@]2(C)CCCC(C)(C)C12 (stereo partly specified)
inactive: all assays above

O=C(c1ccc(C#Cc2cccc(F)c2)cn1)N1CC2CC2C1 (stereo unspecified)
inactive: all assays above

CC1CCC2C(C)(C)C(O)CCC2(C)C12Cc1c(O)cc3c(c1O2)CN=C3N (stereo unspecified)
inactive: all assays above

CC1CCC2C(C(=O)O)=CC3CC(C)(C)CC132 (stereo unspecified)
inactive: all assays above
